Measurements taken from PubChem BioAssay (Tox21).
Records with an inconclusive call do not appear. Calls of active or inactive are those of the source. Unless noted, calls follow the shape of the dose curve; as a rule, active = well fitted curve in the direction sought with a large enough effect in the repeat runs; inconclusive = weak or mixed curves; inactive = no such curve, though single readings can be large; an effect the other way counts as inactive or inconclusive.

Columns and labels:
[1] = qHTS assay for small molecule agonists of the p53 signaling pathway (AID 651631; calls by dose curve; also: nearly all actives have a fitted effect of over 15% in size)
Procedure, shortened: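 Beta-lactamase reporter activity under p53 response elements was quantified in HCT-116 cells by FRET fluorescence, following 16 h incubation with test compounds at 37 °C and 2 h substrate development at room temperature.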

[2] = qHTS assay for small molecules that induce genotoxicity in human embryonic kidney cells expressing luciferase-tagged ATAD5 (AID 651632); also: nearly all actives have a fitted effect of over 15% in size
Procedure, shortened: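 Reporter cells (HEK293T) express luciferase-tagged ATAD5, a protein that accumulates after DNA damage. Treat 16 hr at 37C/5% CO2, add Amplite, wait 30 min at RT, and read luminescence.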

[3] = qHTS assay for small molecule agonists of the p53 signaling pathway - cell viability (AID 651633; calls by dose curve;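 also: p53RE-bla HCT reporter cells with a stable beta-lactamase p53 reporter; series mostly up to about 83 µM; nearly all actives have a fitted effect of over 30% in size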)
Procedure, shortened: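 p53RE-bla cells, seeded at 4,000 per well and rested 5 h at 37 C/5% CO2, received compounds in DMSO for 16 h at 37 C. CellTiter-Glo was then added, and luminescence was read after 30 min at room temperature to gauge cytotoxicity.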

[4] = qHTS assay for small molecules that induce genotoxicity in human embryonic kidney cells expressing luciferase-tagged ATAD5 - cell viability (AID 651634; calls by dose curve; also: nearly all actives have a fitted effect of over 25% in size)
Procedure, shortened: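 Seeding of 2,000 HEK293T ATAD5-luciferase cells per well preceded pin-tool compound transfer. Plates sat 15.5 hr at 37C under 5% CO2, then fluorescence was read after 30 min with CellTiter-Fluor.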

[5] = qHTS assay for small molecule disruptors of the mitochondrial membrane potential - cell viability (AID 720634; calls by dose curve;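 also: human HepG2 liver cancer cells; series mostly up to about 83 µM; nearly all actives have a fitted effect of over 20% in size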)
Procedure, shortened: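 Measuring cytotoxicity alongside mitochondrial potential, the screen quantified ATP by luminescence in HepG2 cells after 1 hr compound incubation and a 30 min room-temperature CellTiter-Glo step.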

[6] = qHTS assay for small molecule disruptors of the mitochondrial membrane potential (AID 720635); also: potency is read from the fitted curve at half-maximal effect
Procedure, shortened: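 HepG2 cells (2,000/well) attached overnight at 37C, then took compound for 1 hr at 37C, 5% CO2. Mito-MPS dye was added for 30 min; fluorescence was read at 490/535 nm (monomers) and 540/590 nm (aggregates).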

[7] = qHTS assay to test for compound auto fluorescence at 590 nm (red) in HepG2 cells (AID 720674)
Procedure, shortened: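 Intrinsic compound fluorescence in the red window (Ex/Em 540/590 nm) is measured in attached HepG2 cells exposed for 1 hr, DMSO vehicle as baseline, benchmarked to Rose Bengal sodium.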

[8] = qHTS assay to test for compound auto fluorescence at 460 nm (blue) in HEK293 cells (AID 720678)
Procedure, shortened: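 HEK293, 2,000 cells/well, 10% dialyzed FBS; attach 4-5 hr 37C; pin compound or DMSO; o/n 37C/5% CO2; fluorescence 405/460 nm; triamterene-equivalent units.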

[9] = qHTS assay to test for compound auto fluorescence at 590 nm (red) in HEK293 cells (AID 720679)
Procedure, shortened: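 Intensity at 540nm excitation and 590nm emission is reported as Rose Bengal sodium-equivalent autofluorescence. Measurements followed overnight exposure (37C, 5% CO2) of HEK293 cells, 2,000 per well, to 23 nL compound.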

[10] = qHTS assay to test for compound auto fluorescence at 535 nm (green) in HEK293 cells (AID 720680)
[11] = qHTS assay to test for compound auto fluorescence at 460 nm (blue) in HEK293 cell free culture (AID 720681)
Procedure, shortened: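 Test compounds were pinned into cell-free culture medium (DMEM with 10% FBS) and fluorescence was read directly at Ex/Em 405/460 nm. Signals were expressed as fluorescence equivalents of triamterene, with DMSO vehicle as control.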

[12] = qHTS assay to test for compound auto fluorescence at 535 nm (green) in HEK293 cell free culture (AID 720682)
Procedure, shortened: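 Each library compound, or DMSO control, is added by pintool to medium alone, comprising DMEM and 10% FBS. Emission at 535 nm following 485 nm excitation is quantified against fluorescein.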

[13] = qHTS assay to test for compound auto fluorescence at 590 nm (red) in HEK293 cell free culture (AID 720683)
Procedure, shortened: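 Tox21 10K library compounds were pinned into cell-free DMEM with 10% FBS and fluorescence was read at excitation 540 nm. Activity is expressed as Rose Bengal sodium equivalency.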

[14] = qHTS assay to test for compound auto fluorescence at 590 nm (red) in HepG2 cell free culture (AID 720684)
Procedure, shortened: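 Red fluorescence (540 nm excitation, 590 nm emission) was measured after compound transfer into cell-free MEM supplemented with 10% FBS. Values are equivalencies against Rose Bengal sodium.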

[15] = qHTS assay to test for compound auto fluorescence at 460 nm (blue) in HepG2 cell free culture (AID 720685)
Procedure, shortened: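 Compound (23 nL) or DMSO pinned into cell-free MEM with 10% FBS; blue fluorescence read at 405/460 nm excitation/emission, expressed as auto-fluorescence equivalency to triamterene.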

[16] = qHTS assay to test for compound auto fluorescence at 535 nm (green) in HepG2 cell free culture (AID 720686)
[17] = qHTS assay to test for compound auto fluorescence at 460 nm (blue) in HepG2 cells (AID 720687)
Procedure, shortened: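 Cells (2,000/well in MEM with 10% FBS) attached overnight at 37 C, then were exposed to compound or DMSO for 1 hr at 37 C, 5% CO2. Fluorescence read at Ex/Em 405/460 nm, expressed as triamterene-equivalent signal.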

[18] = qHTS assay to test for compound auto fluorescence at 535 nm (green) in HepG2 cells (AID 720675)
[19] = biological target: Glucocorticoid receptor (Homo sapiens) (UniProt P04150); test: qHTS assay to identify small molecule agonists of the glucocorticoid receptor (GR) signaling pathway (AID 720691; active = well fitted activation curve with a large enough effect in the signal ratio in the repeat runs, not every such curve was filed as active; the % refers to the signal ratio)
Chain of Glucocorticoid receptor (Homo sapiens) (P04150 whole entry, looked up): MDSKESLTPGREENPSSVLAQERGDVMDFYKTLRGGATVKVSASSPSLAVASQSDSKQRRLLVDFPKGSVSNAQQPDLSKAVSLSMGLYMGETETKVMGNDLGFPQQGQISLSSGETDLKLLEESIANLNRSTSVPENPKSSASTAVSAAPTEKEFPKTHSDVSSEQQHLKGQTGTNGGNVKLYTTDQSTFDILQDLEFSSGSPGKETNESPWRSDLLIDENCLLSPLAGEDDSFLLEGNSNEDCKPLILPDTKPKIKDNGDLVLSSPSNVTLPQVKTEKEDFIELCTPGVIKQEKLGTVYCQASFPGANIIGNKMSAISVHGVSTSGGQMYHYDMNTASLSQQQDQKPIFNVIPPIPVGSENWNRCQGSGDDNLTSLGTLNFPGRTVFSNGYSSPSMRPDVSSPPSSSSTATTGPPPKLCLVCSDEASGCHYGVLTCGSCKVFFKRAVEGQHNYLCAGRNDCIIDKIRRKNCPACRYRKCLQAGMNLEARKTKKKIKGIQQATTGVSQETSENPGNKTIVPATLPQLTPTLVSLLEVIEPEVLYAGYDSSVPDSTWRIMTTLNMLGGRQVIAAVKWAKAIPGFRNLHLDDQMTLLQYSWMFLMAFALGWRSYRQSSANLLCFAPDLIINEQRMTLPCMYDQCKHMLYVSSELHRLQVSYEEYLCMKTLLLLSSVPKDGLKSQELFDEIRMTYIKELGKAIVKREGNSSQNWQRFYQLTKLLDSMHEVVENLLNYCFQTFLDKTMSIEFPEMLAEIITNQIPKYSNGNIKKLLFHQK
Procedure, shortened: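 Reporter read-out: fluorescence intensity following 2 h room-temperature LiveBLAzer B/G FRET substrate loading. Prior step: GR-bla HeLa cells held 4 h, then treated 18 h at 37 C.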

[20] = biological target: Glucocorticoid receptor (Homo sapiens) (UniProt P04150); test: qHTS assay to identify small molecule antagonists of the glucocorticoid receptor (GR) signaling pathway (AID 720692; active = well fitted inhibition curve with a large enough effect in the signal ratio in the repeat runs, not every such curve was filed as active; the % refers to the signal ratio)
Procedure, shortened: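 Dexamethasone (5 nM final) stimulated a stably integrated GRE-beta-lactamase reporter in HeLa cells during 18 h co-incubation with compounds; signal was quantified as fluorescence intensity of B/G FRET substrate after 2 h.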

Measured: Potency

CCC(CC)(CC(=O)Nc1cccc(/C=C/c2nc(C3CCC3)cs2)c1)C(=O)O
active: [6] 27.8 µM
inactive: [1] | [2] | [3] | [4] | [5] | [7] | [8] | [9] | [10] | [11] | [12] | [13] | [14] | [15] | [16] | [17]

CN(C)Cc1ccccc1O
inactive: [1] | [2] | [3] | [4] | [5] | [6] | [7] | [18] | [8] | [9] | [10] | [11] | [12] | [13] | [14] | [15] | [16] | [17] | [19]

CC(C)(C)NSc1nc2ccccc2s1
inactive: [1] | [2] | [3] | [4] | [5] | [7] | [18] | [8] | [9] | [10] | [11] | [12] | [13] | [14] | [15] | [16] | [17] | [19]
active: [6] 24.8 µM

CC(C)CCOC(=O)/C=C/c1ccccc1
inactive: [1] | [2] | [3] | [4] | [5] | [6] | [7] | [8] | [10] | [11] | [12] | [13] | [14] | [16] | [17] | [19] | [20]

CC(CCc1ccccc1)NCC(O)c1ccc(O)c(C(N)=O)c1 (stereo unspecified)
inactive: [1] | [2] | [3] | [4] | [5] | [6] | [7] | [18] | [8] | [9] | [11] | [12] | [13] | [14] | [15] | [16] | [17] | [19]

OC[C@H]1O[C@H](O[C@H]2O[C@H](CO)[C@@H](O)[C@H](O)[C@H]2O)[C@H](O)[C@@H](O)[C@@H]1O
inactive: [1] | [2] | [3] | [4] | [5] | [6] | [18] | [8] | [9] | [10] | [11] | [12] | [13] | [14] | [15] | [16] | [19] | [20]

Cc1ccc(C(=O)O)cc1
inactive: [1] | [2] | [3] | [4] | [5] | [6] | [7] | [18] | [8] | [9] | [10] | [11] | [12] | [13] | [14] | [15] | [16] | [17]
